87 molecules from PubChem BioAssay AID488862 (Broad Institute, 2010) can be followed below.

Values joined by “and” are separate entries in the source; they are usually repeats but may differ in a detail not shown here. Equal entries are not always repeated. Hit rate of the full screen: of about 340,000 compounds, about 1,200 (0.35%) were called active. Rule as the data show it: active = inhibition above about 52%; inactive = the rest. The sample as a whole holds a higher share of actives than the screen did.

The test can be described thus: suppresses PrP 5' UTR mRNA reporter expression (AID 488862). Also: 0 = median of the neutral control wells. Particulars: cell-based PrP 5' UTR mRNA reporter, plate reader; stronger effect = higher value; concentration not given here.
One may read the inhibition as the change of the read-out against control, counted positive when it falls. As for `CC(C)(C)c1ccc(OC2=CS(=O)(=O)c3ccccc32)cc1`, the inhibition is -61.3% (inactive).

As for `CCCn1nc(NS(=O)(=O)c2ccccc2)c2cc3cc(C)ccc3nc21`, the inhibition is -7.37% (inactive).

Take `C[C@]12CCC3C(CC[C@H]4[C@H](O)[C@H](O)CC[C@]34C)C1CCC2=O` (some centres not stated): the inhibition is -23.5% (inactive).

`CC1Cc2ccccc2N1C(=O)c1cc2sccc2n1Cc1ccccc1` (configuration not stated): the inhibition is 59.8% (active).

With `Cc1ccc(/C=C2/SC(=S)N(CCC(=O)NCCCN3CCOCC3)C2=O)cc1`, the inhibition is -12.2% (inactive).

As to `CC(C)(C)C1CCc2c(sc3nc(SCC(N)=O)nc(N)c23)C1` (configuration not stated), the inhibition is 67.4% (active).

On to `NC(=O)c1oc2ccccc2c1NC(=O)CS(=O)(=O)c1ccccc1`, for which the inhibition is 10.2% (inactive).

As to `CCOC(=O)C1=C(N)N(c2ccc(C)cc2)C2=C(C(=O)CCC2)C1c1cccs1` (configuration not stated), the inhibition was -23.6% (inactive).

As to `CC1CCCN(C(=O)CN2C(=O)c3ccccc3S2(=O)=O)C1` (configuration not stated), the inhibition is -26.3% (inactive).

As to `Cc1ccc2nc(-c3ccc(Br)cc3)cn2c1`, the inhibition is 71% (active).

For `CCCCn1c(N)c(N(CC(C)C)C(=O)c2cnc(C)cn2)c(=O)[nH]c1=O`, the inhibition is -37.8% (inactive).

Take `NS(=O)(=O)c1ccc(CNC(=O)c2ccc(Cl)cc2[N+](=O)[O-])cc1`: the inhibition was -4.62% (inactive).

In the case of `CCOc1ccc(C(=O)CCC(=O)NC2=NCCS2)cc1`, the inhibition was -27.4% (inactive).

For the molecule `CCOc1cc(NS(=O)(=O)c2ccc(OC)cc2)c(OCC)cc1NC(C)=O`, the inhibition was 64.1% (active).

Take `CCOC(=O)c1c(/N=C/c2cc(C)ccc2O)sc2c1CCC2`: the inhibition is -12.5% (inactive).

Consider `O=c1c2ccccc2cnn1Cc1n[nH]c(=S)n1-c1ccccc1F`, for which the inhibition is -33.3% (inactive).

On to `Cn1c(-c2ccccc2)c[n+]2c1CCCCC2`, for which the inhibition was -9.16% (inactive).

As to `Cc1c(CN2CCCC(C(=O)c3cccc(Cl)c3)C2)c(=O)n(-c2ccccc2)n1C` (configuration not stated), the inhibition is -12.1% (inactive).

Turning to `COc1ccc2oc(C(=O)OCC(=O)N(CC(C)C)c3c(N)n(Cc4ccccc4)c(=O)[nH]c3=O)c(C)c2c1`, the inhibition was 4.93% (inactive).

Turning to `O=C(CSc1cccc[n+]1[O-])NCCCc1ccccc1`, the inhibition is -19.4% (inactive).

Regarding `CC12CCC3C(CCC4CC(=O)CCC43C)C1CC(=NO)C2=O` (configuration not stated), the inhibition is 52% (active).

Take `CN(NC(=O)c1ccccc1F)c1nc(C(F)(F)F)nc2ccccc12`: the inhibition was 61.9% (active).

`CC(=O)c1sc(NC(=O)CCN2C(=O)C3CC=CCC3C2=O)nc1-c1ccccc1` (configuration not stated): the inhibition was -19.1% (inactive).

As for `Cc1ccc(C(=O)Nc2nc3ccc(Cl)cc3s2)o1`, the inhibition was -73.3% (inactive).

For `NC(N)=Nc1nc(-c2ccccc2)c2cc(Cl)ccc2n1`, the inhibition is -17.4% (inactive).

As to `C=CCn1c(C)cc(C2=NNC(=NCC)SC2)c1C`, the inhibition was 93.9% (active).

`C[N+](C)(C)CCOP(=O)([O-])OC[C@H](O)CO`: the inhibition is -9.94% (inactive).

On to `CN1CCN(c2ccc([N+](=O)[O-])c(Sc3nc4ccccc4[nH]3)c2)CC1`, for which the inhibition was -6.9% (inactive).

`COc1ccc(C(=O)COC(=O)C(O)c2ccccc2)c(OC)c1` (configuration not stated): the inhibition is -34.1% (inactive).

On to `Cc1cc(NC(=O)CCC(=O)N(CC(=O)NC2CCCC2)c2ccc(F)cc2)no1`, for which the inhibition is -5.73% (inactive).

On to `CC(=O)N1CCc2cc(S(=O)(=O)Nc3ccccc3N3CCN(C)CC3)ccc21`, for which the inhibition is -36.7% (inactive).

Consider `COc1ccc(C(=O)N[C@H](C(=O)NCc2ccccc2)C(C)C)cc1`, for which the inhibition is -2.13% (inactive).

Regarding `O=C(CSc1ncnc2sccc12)NC1CCS(=O)(=O)C1` (configuration not stated), the inhibition is -11.1% (inactive).

For `Cc1cc(O)c(C(=O)/C=C/c2c(F)c(F)c(F)c(F)c2F)c(=O)o1`, the inhibition is 8.81% (inactive).

Take `O=C(NCc1ccccc1CN1CCCC1)c1cccc(S(=O)(=O)Nc2ccc(F)cc2)c1`: the inhibition is -16.1% (inactive).

Regarding `O=C(C1=C[C@H](c2coc3ccccc3c2=O)C[C@H](OCc2ccc(CO)cc2)O1)N1CCOCC1`, the inhibition was -9.97% (inactive).

On to `CCOCCCNC(=O)C(=O)NCCCOCC`, for which the inhibition was -28.8% (inactive).

As to `O=C1OCC2=C1C(c1ccc(Cl)cc1)c1cc3c(cc1O2)OCO3` (configuration not stated), the inhibition is 16.1% (inactive).

Turning to `COc1ccc(Nc2ncnc3ccc(Br)cc23)c(OC)c1`, the inhibition is 72.3% (active).

Consider `CCOC(=O)c1c(C)n(C)c2ccc(OC)c(NC(=O)CN3CCC4(CC3)OCCO4)c12`, for which the inhibition was -19% (inactive).

In the case of `CCOC(=O)N1CCN(C(=O)COCc2cc(-c3ccc4c(c3)OCO4)on2)CC1`, the inhibition was -11.7% (inactive).

Turning to `CCc1nn(CCCN2CCN(c3cccc(Cl)c3)CC2)c(=O)n1CCOc1ccccc1`, the inhibition was -17.3% (inactive) and 2.12% (inactive).

Consider `O=C(NCc1ccco1)c1ccc([N+](=O)[O-])cc1Cl`, for which the inhibition was -16.6% (inactive).

As to `O=c1oc2ccccc2cc1-c1cn(-c2ccccc2)c(=S)[nH]1`, the inhibition is 65.9% (active).

Regarding `Clc1ccc2nc3c(c(-c4ccccc4)c2c1)CNCC3`, the inhibition is -16% (inactive).

In the case of `CC1CCc2sc(C(=O)N/N=C/C3CCCCC3)cc2C1` (configuration not stated), the inhibition is 1.9% (inactive).

`CC1(C)O[C@@H]2[C@H](O1)[C@@H](COS(=O)(=O)O)O[C@H]2n1cnc2c(=O)[nH]cnc21`: the inhibition is -8.78% (inactive).

With `CC(C)CN1CC(C)C(=O)N(c2ccccc2)C1=S` (configuration not stated), the inhibition is -12.4% (inactive).

Take `Cc1ccc(S(=O)(=O)NCCSc2ccccc2)cc1[N+](=O)[O-]`: the inhibition was -22.1% (inactive).

On to `COc1ccc(C(C)=O)cc1CSc1nc2nc(C)cc(C)n2n1`, for which the inhibition is 3.27% (inactive).

In the case of `O=C(NC(=S)Nc1ccc(Cl)cc1Cl)C1CC1`, the inhibition is -42.6% (inactive).

With `CCCCNCCS(=O)(=O)NCc1ccccc1`, the inhibition was -9.61% (inactive).

Regarding `O=C1/C(=C/c2ccc(F)cc2)SC(=S)N1CCCC(=O)N1CCCCC1CCO` (configuration not stated), the inhibition was -14.7% (inactive).

In the case of `COc1ccc(CCNC(=O)C2CCCN2C(=O)Nc2ccccc2)cc1OC` (configuration not stated), the inhibition is -48% (inactive).

On to `CC(C)c1ccc(/C=C/C(=O)NCCCN2CCOCC2)cc1`, for which the inhibition was -9.62% (inactive).

Turning to `COC(=O)N1CN(C(=O)OC)CN(C(=O)OC)C1`, the inhibition is -16.8% (inactive).

As for `Clc1ccc2nc(-c3ccccc3)nc(C(Cl)Cl)c2c1`, the inhibition is 92.7% (active).

`O=C(CSCc1ccccc1)N1CCc2ccccc21`: the inhibition is -80.4% (inactive).

Take `CCCc1ccc(OCC(O)CN2CCN(CCO)CC2)cc1` (configuration not stated): the inhibition was -4.25% (inactive).

As to `COc1ccc(C(=O)Nc2cc(C)c(NC(=O)c3ccccc3OC)cn2)cc1`, the inhibition was -9.89% (inactive).

Regarding `COc1ccc(NS(=O)(=O)c2ccc(N3CCOCC3)c(NC(=O)/C=C/C(=O)O)c2)cc1`, the inhibition is -1.46% (inactive).

Regarding `Nc1nc(SCC(=O)NCCN2CCOCC2)nc2sc3c(c12)CCC3`, the inhibition is -29.6% (inactive).

Take `COc1cc(OC)cc(C(=O)N[C@H](C(=O)Nc2nc3ccccc3[nH]2)C(C)C)c1`: the inhibition was 67.8% (active).

`CCOC(=O)c1cc2sccc2n1Cc1ccc(C#N)cc1`: the inhibition was -13.3% (inactive).

In the case of `C/C(=N\NC(=O)c1cc2c(s1)CCC(C)C2)c1cccnc1` (configuration not stated), the inhibition was 55.4% (active).

With `Cc1nn2cc(-c3ccc(Cl)cc3)cnc2c1Br`, the inhibition was -42% (inactive).

`O=C(NNC(=O)c1ccccc1O)c1ccccc1O`: the inhibition was 58.9% (active).

In the case of `COc1ccc(CCC(=O)Nc2ccc(Cl)c(S(=O)(=O)N3CCOCC3)c2)cc1OC`, the inhibition was -6.15% (inactive).

As for `COCCNc1cc(-c2ccccc2)nc2cc(-c3cccc(F)c3)nn12`, the inhibition is 59.6% (active).

On to `CN(C)C(=O)c1cc(Br)ccc1Cl`, for which the inhibition is -23.2% (inactive).

As to `CC(C)(C)c1nc2ccccc2c(=O)n1N1C(=O)c2ccccc2C1=O`, the inhibition is -7.16% (inactive).

On to `COc1cccc(-n2c(=S)[nH]c3c(oc4ccccc43)c2=O)c1`, for which the inhibition was -5.49% (inactive).

For the molecule `C=C(C)CSc1nc(N)c2c3c(sc2n1)CCC3`, the inhibition is -92.1% (inactive).

For `Cn1c(=S)sc2ccc3ccccc3c21`, the inhibition was -8.89% (inactive).

For the molecule `O=C(c1cc2sccc2n1Cc1ccc(F)cc1)N1CCc2ccccc21`, the inhibition was -33% (inactive).

In the case of `Cc1nc2c(-c3ccc(F)cc3)c(C)nn2c(C)c1CCC(=O)N1CCN(c2ccccn2)CC1`, the inhibition was 4.39% (inactive).

Regarding `C/C(=N\Nc1nncc2ccccc12)c1ccc(Cl)c([N+](=O)[O-])c1`, the inhibition was -45.7% (inactive).

For the molecule `CC(=NCc1ccc2c(c1)OCO2)C1=C(O)c2ccccc2C1=O`, the inhibition was 1.49% (inactive).

Regarding `COC(=O)c1cc(S(=O)(=O)NC2CCN(Cc3ccccc3)CC2)cn1C`, the inhibition was -8.61% (inactive).

Consider `COc1ccccc1N1CCN(C(=O)c2cc(=O)c3cc(C)cc(C)c3o2)CC1`, for which the inhibition was 72.6% (active).

`O=C(CN1C2CCC1CC(NC(=O)C1CC1)C2)NCc1ccccc1` (configuration not stated): the inhibition was -21.6% (inactive).

Take `CCCOc1ccccc1C1CC(=O)Nc2cc3c(cc21)OCO3` (configuration not stated): the inhibition was -21.5% (inactive).

With `CCCCNS(=O)(=O)CCNCc1ccccc1OC`, the inhibition was 60.7% (active).

Consider `CC1=C(C)CC(C(=O)NNC(=O)c2ccccc2O)C(C(=O)O)C1` (configuration not stated), for which the inhibition is -11.4% (inactive).

`O=C(CCc1ccccc1)NCCc1cccs1`: the inhibition is -25.9% (inactive).

With `Cc1ccc(-c2cc(N)on2)cc1`, the inhibition was -33% (inactive).

On to `CN(C)CCN(C(=O)C1CCCCC1)c1nc2cc3c(cc2s1)OCO3`, for which the inhibition is -8.29% (inactive).
